Molecules are shown by their SMILES. Counter-ions that a name gives are not always drawn. ± gives the standard deviation of the averaged measurements.
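Further: End-point A600 read in BHI broth at 37 °C with 2% DMSO, inhibition computed as (1 − OD with compound plus ceftriaxone ÷ OD with ceftriaxone only) × 100.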

The test relates to Listeria monocytogenes 10403S. Briefly: growth inhibition relative to ceftriaxone-alone control; higher = stronger potentiation of ceftriaxone growth inhibition. Particulars: 10 µM; ceftriaxone 1 ug/ml; 12 h.
Turning to `CS(=O)(=O)CCNCc1ccc(-c2ccc3ncnc(Nc4ccc(OCc5ccccc5)c(C(F)(F)F)c4)c3c2)o1`, the growth inhibition was -5.15 ± 0.36%.

Regarding `Fc1ccc(-c2ncn(C3CCNCC3)c2-c2ccnc(Oc3ccc(F)c(F)c3)n2)cc1`, the growth inhibition was 10.7 ± 16%.

For the molecule `CC1(C)CNc2cc(NC(=O)c3cccnc3NCc3ccncc3)ccc21` [Motesanib Diphosphate (AMG-706)], the growth inhibition was 22.2 ± 22%.

Regarding `O=C1Nc2ccccc2/C1=C/Nc1ccc(-n2cncn2)cc1`, the growth inhibition was 0.116 ± 3.5%.

On to `Clc1ccc(CNc2nccc(-c3cnn4ncccc34)n2)cc1`, for which the growth inhibition is -1.66 ± 1.6%.

With `[O-][S+]1CCN(Cc2ccc(-c3ccc4ncnc(Nc5ccc(OCc6ccccc6)c(F)c5)c4c3)o2)CC1`, the growth inhibition is 2.23 ± 7.9%.

Take `Cc1c2ccc(N(C)c3ccnc(Nc4cccc(S(N)(=O)=O)c4)n3)cc2nn1C`: the growth inhibition was found to be 2.52 ± 4.2%.

`COc1ccc(-c2nn3ncccc3c2-c2ccnc(Nc3ccc(F)c(F)c3)n2)cc1`: the growth inhibition was -0.06 ± 1.5%.

Turning to `CS(=O)(=O)Nc1cccc(-c2ccc3c(NC(=O)C4CC4)n[nH]c3c2)c1`, the growth inhibition was -6.98 ± 15%.

Consider `COc1cc2ncnc(Nc3ccc(O)c(Br)c3)c2cc1OC`, for which the growth inhibition amounted to 13.4 ± 5.2%.

For the molecule `COc1cc(Nc2ncc3c(C)nc(-c4cccc(C(F)(F)F)c4)n3n2)cc(OC)c1OC`, the growth inhibition is -2.03 ± 8.5%.

Take `CCS(=O)(=O)c1ccc(OC)c(Nc2ncc(-c3cccc(C(C)=O)c3)o2)c1`: the growth inhibition amounted to 7.79 ± 2.2%.

In the case of `Cc1ccc(NC(=O)c2ccc(CN3CCN(C)CC3)cc2)cc1Nc1nccc(-c2cccnc2)n1` [Imatinib Mesylate], the growth inhibition turned out to be 29.9 ± 17%.

On to `O=C(O)[C@]1(Cc2cccc(Nc3nccs3)n2)CC[C@@H](Oc2cccc(Cl)c2F)CC1`, for which the growth inhibition turned out to be 89.4 ± 3%.

Turning to `N#CCNC(=O)c1ccc(-c2ccnc(Nc3ccc(N4CCOCC4)cc3)n2)cc1`, the growth inhibition was determined as 33 ± 13%.

For the origin of these results see the supplement of paper PMC5641865, “A screen for kinase inhibitors identifies antimicrobial imidazopyridine aminofurazans as specific inhibitors of the Listeria monocytogenes PASTA kinase PrkA” (The Journal of Biological Chemistry, 2017).
